Test results taken from PubChem BioAssay (Tox21).
Inconclusive results are not listed. Active and inactive are the calls of the source. Unless noted, calls come from the whole dose curve; as a rule, active = well fitted curve in the direction sought with a large enough effect in the repeat runs; inconclusive = weak or mixed curves; inactive = no such curve, though single readings can be large; an effect the other way counts as inactive or inconclusive.

What was measured:
[1] = qHTS assay to identify small molecule HDAC inhibitors (AID 1259364); note: nearly all actives have a fitted effect of over 45% in size; note: potency is the fitted concentration of half-maximal effect
How it was run: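 Homogeneous cell-based luminescent assay of endogenous class I/II HDAC activity; HCT-116 cells, 2 h compound exposure, 30 min HDAC-Glo development at RT.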

[2] = qHTS assay to identify small molecule HDAC inhibitors - cell viability counter screen (AID 1259365); note: series mostly up to about 92 µM; nearly all actives have a fitted effect of over 50% in size
How it was run: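 CellTiter-Glo luminescence (30 min, room temperature) reported viability after a 2 h compound exposure at 37 C. Cells: wild-type HCT-116, 1,500 per well, seeded the night before.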

[3] = qHTS assay to identify small molecule agonists of the sonic hedgehog signaling (Shh) pathway - cell viability counter screen (AID 1259366); note: nearly all actives have a fitted effect of over 50% in size
How it was run: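 Cytotoxicity counter screen: CellTiter-Fluor reagent added after 23 h compound exposure, then 1 h at 37C and fluorescence read. Cells were 3T3 Gli1-Luc, seeded 2,000 per well and dosed 4 h post-plating.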

[4] = qHTS assay to identify small molecule antagonists of the sonic hedgehog signaling (Shh) pathway - cell viability counter screen (AID 1259367); note: nearly all actives have a fitted effect of over 55% in size
How it was run: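 After a 4 hr settling period, 3T3 Gli1-Luc cells were treated with DMSO-dissolved chemicals and conditioned medium, kept 24 hr at 37C in 5% CO2, and assayed for viability by CellTiter-Fluor fluorescence following 1 hr reagent incubation.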

[5] = qHTS assay to identify small molecule agonists of the sonic hedgehog signaling (Shh) pathway (AID 1259368; calls by dose curve;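 note: NIH/3T3-derived 3T3Gli1-Luc cells carrying a stable Gli1-driven firefly luciferase reporter; series mostly up to about 92 µM; nearly all actives have a fitted effect of over 15% in size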)
How it was run: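 Steps: seed 3T3 Gli1-Luc cells, incubate 4 hr at 37 C, pin-transfer compounds in DMSO alongside a positive control, incubate 24 hr, add luciferase detection reagent, wait 30 min at room temperature, read luminescence.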

[6] = qHTS assay to identify small molecule antagonists of the sonic hedgehog signaling (Shh) pathway (AID 1259369; calls by dose curve; note: nearly all actives have a fitted effect of over 45% in size)
How it was run: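 Inhibition of Shh signalling is measured as reduced Gli1-response-element firefly luciferase output in an NIH/3T3-derived stable reporter clone stimulated with conditioned medium for 24hr.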

[7] = target: Estrogen receptor beta (Homo sapiens) (UniProt Q92731); assay: qHTS assay to identify small molecule agonists of the estrogen receptor beta (ER-beta) signaling pathway (AID 1259377; active = well fitted activation curve with a large enough effect in the signal ratio in the repeat runs, not every such curve was filed as active; the % refers to the signal ratio)
How it was run: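 Ratiometric beta-lactamase FRET read-out came after 2 h substrate loading at room temperature. It followed 16 h compound treatment at 37C of GripTite HEK293T cells carrying a UAS-bla reporter, plated in 2% charcoal-stripped FBS medium.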

[8] = target: Estrogen receptor beta (Homo sapiens) (UniProt Q92731); assay: qHTS assay to identify small molecule antagonists of the estrogen receptor beta (ER-beta) signaling pathway (AID 1259378; active = well fitted inhibition curve with a large enough effect in the signal ratio in the repeat runs, not every such curve was filed as active; the % refers to the signal ratio)
How it was run: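 ER-beta-UAS-bla HEK293T (GripTite) cells in 2% charcoal-stripped FBS medium were preincubated 6 hr at 37C, dosed with compound, then stimulated with 1 nM E2 (final) for 16 hr; beta-lactamase reporter read by B/G FRET fluorescence after 2 hr substrate loading.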

[9] = qHTS assay to identify small molecule agonists of the androgen receptor (AR) signaling pathway in the presence of an antagonist - cell viability counter screen (AID 1259379);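 note: MDA-kb2 human breast cancer cells carrying an MMTV luciferase reporter; series mostly up to about 92 µM; nearly all actives have a fitted effect of over 25% in size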
How it was run: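 Fluorescence from CellTiter-Fluor, added after 15 hr and read 1 hr later, gave cell viability. Cells were MDA-kb2 exposed to compounds (15 concentrations) in the presence of 3.0uM nilutamide at 37C, 0% CO2.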

[10] = qHTS assay to identify small molecule agonists of the estrogen receptor beta (ER-beta) signaling pathway - cell viability counter screen (AID 1259380); note: nearly all actives have a fitted effect of over 30% in size
How it was run: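 Same-well viability counter screen. Cells: ER-beta-UAS-bla HEK293T, plated 6 hr before compound, in 2% charcoal-stripped FBS. Compound exposure 16 hr, 37C; viability by CellTiter-Glo luminescence after 30 min at room temperature.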

Measured: Potency

Chain of Estrogen receptor beta (Homo sapiens) (Q92731 whole entry, looked up): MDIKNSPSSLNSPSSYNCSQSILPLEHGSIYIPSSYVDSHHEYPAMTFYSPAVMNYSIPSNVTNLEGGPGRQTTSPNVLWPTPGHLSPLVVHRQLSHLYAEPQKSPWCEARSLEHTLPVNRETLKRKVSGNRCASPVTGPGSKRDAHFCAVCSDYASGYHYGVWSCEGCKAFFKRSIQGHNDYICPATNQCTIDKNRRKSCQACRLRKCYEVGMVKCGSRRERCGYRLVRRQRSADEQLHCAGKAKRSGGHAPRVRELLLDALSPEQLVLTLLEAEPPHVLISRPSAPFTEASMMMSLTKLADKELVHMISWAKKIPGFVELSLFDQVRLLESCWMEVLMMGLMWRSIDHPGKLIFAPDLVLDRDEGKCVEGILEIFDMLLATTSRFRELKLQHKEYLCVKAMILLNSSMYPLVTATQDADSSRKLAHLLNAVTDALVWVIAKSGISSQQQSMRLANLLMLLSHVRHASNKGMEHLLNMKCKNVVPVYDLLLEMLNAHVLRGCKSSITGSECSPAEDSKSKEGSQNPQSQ

CCCc1ccc(O)cc1
inactive: all assays above

O=C1CCCCO1
not listed: [8]
inactive: all other assays above

O=[N+]([O-])c1c(Cl)cc(Cl)cc1Cl
inactive: all assays above

O=C(O)CSCC(=O)NC1CCSC1=O (stereo not drawn)
inactive: all assays above

C=CCOC(=O)CCCCCC
inactive: all assays above

CCCC(=O)OC/C=C(\C)CCC=C(C)C
inactive: all assays above

CCN1CCCC1CN (stereo not drawn)
not listed: [10]
inactive: all other assays above

c1ccc(-c2nn[nH]n2)cc1
inactive: all assays above

C=C(C)c1cccc(C(C)(C)N=C=O)c1
inactive: all assays above

Cc1ccc(C)c([N+](=O)[O-])c1
not listed: [8]
inactive: all other assays above

CC(C)CO
not listed: [8]
inactive: all other assays above

CC(C)C1OCCN1CCOC(=O)NCCCCCCNC(=O)OCCN1CCOC1C(C)C (stereo not drawn)
not listed: [8]
inactive: all other assays above

CCOc1cccc(N)c1
not listed: [10]
inactive: all other assays above

Cc1ncc([N+](=O)[O-])n1CC(C)O (stereo not drawn)
not listed: [10]
inactive: all other assays above

O=C(Cl)c1ccccc1[N+](=O)[O-]
not listed: [8]
inactive: all other assays above

Cn1c(=O)c2[nH]c(Br)nc2n(C)c1=O
not listed: [8]
inactive: all other assays above

COC(=O)c1cc(Cl)cc(Cl)c1
not listed: [10]
inactive: all other assays above

C=C(C)C1CC=C(C)C(=O)C1 (stereo not drawn)
inactive: all assays above

CC(C)=CCC/C(C)=C/COC=O
not listed: [8]
inactive: all other assays above

O=C(O)c1cc2ccccc2nc1C(=O)O
inactive: all assays above

CC(CO)(CO)CO
not listed: [10]
inactive: all other assays above

CC(=O)OC1CCCCC1C(C)(C)C (stereo not drawn)
inactive: all assays above

CC12CCC(C1)C(C)(C)C2O (stereo not drawn)
not listed: [8]
inactive: all other assays above

Cc1c(Cl)cccc1Cl
inactive: all assays above

C#CCN[C@@H]1CCc2ccccc21
not listed: [10]
inactive: all other assays above

CCCCSCCCC
not listed: [8] | [10]
inactive: all other assays above

CN(C)CCN(C)CCO
inactive: all assays above

CCO
inactive: all assays above

COS(=O)(=O)O
not listed: [10]
inactive: all other assays above

CC/C=C\CCOC(=O)c1ccccc1O
active: [1] 15.4 µM
inactive: all other assays above

CCOC(=O)CC1(C)OCC(C)O1 (stereo not drawn)
inactive: all assays above

CCCCOCCOC(=O)COc1ccc(Cl)cc1Cl
not listed: [10]
inactive: all other assays above

CN(C)CCOC(=O)C(c1ccccc1)C1(O)CCCC1 (stereo not drawn)
inactive: all assays above

COC(=O)CCCCC(CCSS/C(CCO)=C(\C)N(C=O)Cc1cnc(C)nc1N)SC(C)=O (stereo not drawn)
inactive: all assays above

C=CCSSCCC
inactive: all assays above

CCCCCc1cccc(=O)o1
inactive: all assays above

CCOc1ccccc1OCC1CNCCO1 (stereo not drawn)
not listed: [8]
inactive: all other assays above

CC(=O)OCC(=O)Nc1cc(C#N)cc(NC(=O)COC(C)=O)c1Cl
not listed: [7]
inactive: all other assays above

CCCCOC(=O)[C@H](C)O
not listed: [7] | [8] | [10]
inactive: all other assays above

CO[C@@]1(NC(=O)Cc2cccs2)C(=O)N2C(C(=O)O)=C(COC(N)=O)CS[C@@H]21
not listed: [7] | [8] | [10]
inactive: all other assays above

COCCc1ccccn1
not listed: [7] | [8] | [10]
inactive: all other assays above

COC(C)(OC)OC
not listed: [7] | [8]
inactive: all other assays above

Nc1nnnn1-c1ccccc1
not listed: [7]
inactive: all other assays above

CSc1cnccn1
not listed: [7]
inactive: all other assays above

CC(=O)CC(=O)OC(C)(C)C
not listed: [8]
inactive: all other assays above

CCCCCC(C)O (stereo not drawn)
not listed: [7] | [8] | [10]
inactive: all other assays above

O=C(CCCCC(=O)Nc1c(I)cc(I)c(C(=O)O)c1I)Nc1c(I)cc(I)c(C(=O)O)c1I
not listed: [7] | [8]
inactive: all other assays above

C[C@H]1[C@@H](c2ccccc2)NC(=O)N1C
not listed: [7]
inactive: all other assays above

C=CCCCCCCCC
not listed: [7] | [8] | [10]
inactive: all other assays above

CC1=C(O)C(=O)C(C)O1 (stereo not drawn)
not listed: [7]
inactive: all other assays above

CC1=C(C(=O)O)N2C(=O)[C@@H](NC(=O)[C@H](N)c3ccccc3)[C@H]2SC1
not listed: [7] | [10]
inactive: all other assays above

Cc1cc(C)c(C(=O)O)c(C)c1
not listed: [8]
inactive: all other assays above
